Assay results reported in PubChem BioAssay.
Calls of active or inactive are those of the source.

Tests used:
Albumin (Bos taurus) = Albumin (Bos taurus) (UniProt P02769); assay: compounds binding labelled BSA control protein – biochemical, small-molecule microarray, Alexa647 label, 635/667 nm fluorescence, artefact control for SMM control protein annotation, profiling panel (AID 1118); conditions: BSA-A647 binding, fluorescence 635 nm, higher = more signal;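 also: score merges 667 nm emission intensity and signal-to-noise per printed compound spot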
Chain of Albumin (Bos taurus) (P02769 whole entry, looked up): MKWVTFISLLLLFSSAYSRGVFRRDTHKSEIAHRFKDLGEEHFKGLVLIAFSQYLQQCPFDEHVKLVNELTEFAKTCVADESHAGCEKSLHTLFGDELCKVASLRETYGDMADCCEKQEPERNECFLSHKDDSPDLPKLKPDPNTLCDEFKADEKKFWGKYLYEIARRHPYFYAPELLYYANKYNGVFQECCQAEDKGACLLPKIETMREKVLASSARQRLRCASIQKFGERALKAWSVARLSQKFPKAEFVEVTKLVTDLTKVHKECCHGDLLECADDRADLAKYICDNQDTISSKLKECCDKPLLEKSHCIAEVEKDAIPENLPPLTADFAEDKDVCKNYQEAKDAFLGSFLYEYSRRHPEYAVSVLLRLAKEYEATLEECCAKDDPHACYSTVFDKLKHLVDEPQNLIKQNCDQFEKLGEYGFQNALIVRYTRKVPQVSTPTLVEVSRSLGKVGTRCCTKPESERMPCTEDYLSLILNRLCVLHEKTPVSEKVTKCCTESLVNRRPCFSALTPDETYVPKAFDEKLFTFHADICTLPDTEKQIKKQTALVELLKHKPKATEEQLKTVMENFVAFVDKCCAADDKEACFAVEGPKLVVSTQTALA

[1] = probe aXIP binding to arrayed compounds – biochemical, NeuroSMM set, 635/667 nm fluorescence, primary screen (AID 1119); conditions: small-molecule microarray, higher = more signal, called active from +8 up or from −8 down;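 also: probe is the protein aXip251-270 applied at 1 µg/mL to compound-printed slides; binding of probe to printed compounds measured as 667 nm fluorescence plus signal to noise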
[2] = probe aNOTCH3 binding on compound microarray – biochemical, small-molecule microarray, 635/667 nm fluorescence, primary screen (AID 1120); conditions: higher = more signal;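 also: probe is a biotin-tagged antibody raised against NOTCH3 rather than NOTCH3 protein; score merges spot fluorescence near 667 nm with spot signal to noise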
[3] = probe aNOTCH2 binding on compound microarray – biochemical, small-molecule microarray, 635/667 nm fluorescence, primary screen (AID 1121); conditions: higher = more signal;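 also: score merges feature fluorescence read at 667 nm with its signal to noise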
[4] = biological target: Carbonic anhydrase 2 (Homo sapiens) (UniProt P00918); assay: compounds binding carbonic anhydrase 2 – biochemical, small-molecule microarray, Alexa647-labelled CAII, profiling panel (AID 1122); conditions: CAII-A647 binding fluorescence, higher = more signal
[5] = COS7 lysate on small-molecule microarray, probe aHis, 635 nm (AID 1123); conditions: COS7 cell lysate, fluorescence, higher = more signal;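 also: z-score combines 667nm fluorescence intensity with signal-to-noise per printed compound spot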
[6] = probe aLAP1 signal on lysate-treated microarray – cell lysate, small-molecule microarray, COS7 lysate, primary screen (AID 1124); conditions: probe aLAP1, fluorescence, higher = more signal;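 also: lysate comes from COS7 cells expressing LAP1 and is applied at 0.3 µg/mL; score merges spot fluorescence near 667 nm with signal-to-noise over triplicate slides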
Sam68 (KHDRBS1) = assay: compounds binding KHDRBS1 protein – biochemical, small-molecule microarray, 635 nm fluorescence, primary screen (AID 1125); conditions: higher = more signal;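 also: score merges 667 nm channel intensity with signal to noise over triplicate slides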
[7] = tested on: Chordin-like protein 2 (CHRDL2); assay: compounds binding chordin-like 2 – biochemical, small-molecule microarray, 635 nm fluorescence, primary screen (AID 1126); conditions: fluorescence 635 nm, higher = more signal;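 also: printed compound slides probed with Chrdl2 protein at 4 µg/mL for 1 h at 4 C; score merges 667 nm emission intensity with signal to noise over three replicate slides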
[8] = biological target: Concanavalin-A (Canavalia ensiformis) (UniProt P02866); assay: compounds binding concanavalin A lectin – biochemical, small-molecule microarray, Alexa647 label, 635 nm, artefact control for SMM control protein annotation, primary screen (AID 1127); conditions: ConA-A647 binding fluorescence, higher = more signal;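 also: z combines 667 nm emission intensity with signal-to-noise across three replicate slides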
Chain of Concanavalin-A (Canavalia ensiformis) (P02866 whole entry, looked up): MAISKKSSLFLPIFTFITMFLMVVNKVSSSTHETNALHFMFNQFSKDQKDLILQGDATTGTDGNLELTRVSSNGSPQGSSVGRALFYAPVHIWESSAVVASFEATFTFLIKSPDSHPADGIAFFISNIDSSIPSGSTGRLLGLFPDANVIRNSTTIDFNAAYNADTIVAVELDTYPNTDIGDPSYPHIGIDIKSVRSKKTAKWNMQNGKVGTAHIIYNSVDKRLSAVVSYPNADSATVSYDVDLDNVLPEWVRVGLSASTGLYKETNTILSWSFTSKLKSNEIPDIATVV

[9] = compounds binding Alexa647 anti-His antibody – biochemical, small-molecule microarray, 635 nm fluorescence, artefact control for SMM control protein annotation, primary screen (AID 1128); conditions: higher = more signal;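 also: score merges feature fluorescence with signal-to-noise for each printed compound spot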
[10] = tested on: Human papillomavirus type 1a E7 protein (residues 1-88); assay: HPV1a E7 small-molecule binders, primary screen, biochemical, small-molecule microarray, residues 1-88, 635 nm (AID 1129); conditions: small-molecule microarray binding, fluorescence 635 nm; higher = more signal
[11] = biological target: Focal adhesion kinase 1 (Homo sapiens) (UniProt Q05397); assay: PTK2 protein binding on printed compound slides – biochemical, small-molecule microarray, 635/667 nm fluorescence, BSA, DTT, primary screen (AID 1130); conditions: 635 nm fluorescence, higher = more signal;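 also: composite of spot emission at 667 nm and signal to noise over triplicate slides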
Chain of Focal adhesion kinase 1 (Homo sapiens) (Q05397 whole entry, looked up): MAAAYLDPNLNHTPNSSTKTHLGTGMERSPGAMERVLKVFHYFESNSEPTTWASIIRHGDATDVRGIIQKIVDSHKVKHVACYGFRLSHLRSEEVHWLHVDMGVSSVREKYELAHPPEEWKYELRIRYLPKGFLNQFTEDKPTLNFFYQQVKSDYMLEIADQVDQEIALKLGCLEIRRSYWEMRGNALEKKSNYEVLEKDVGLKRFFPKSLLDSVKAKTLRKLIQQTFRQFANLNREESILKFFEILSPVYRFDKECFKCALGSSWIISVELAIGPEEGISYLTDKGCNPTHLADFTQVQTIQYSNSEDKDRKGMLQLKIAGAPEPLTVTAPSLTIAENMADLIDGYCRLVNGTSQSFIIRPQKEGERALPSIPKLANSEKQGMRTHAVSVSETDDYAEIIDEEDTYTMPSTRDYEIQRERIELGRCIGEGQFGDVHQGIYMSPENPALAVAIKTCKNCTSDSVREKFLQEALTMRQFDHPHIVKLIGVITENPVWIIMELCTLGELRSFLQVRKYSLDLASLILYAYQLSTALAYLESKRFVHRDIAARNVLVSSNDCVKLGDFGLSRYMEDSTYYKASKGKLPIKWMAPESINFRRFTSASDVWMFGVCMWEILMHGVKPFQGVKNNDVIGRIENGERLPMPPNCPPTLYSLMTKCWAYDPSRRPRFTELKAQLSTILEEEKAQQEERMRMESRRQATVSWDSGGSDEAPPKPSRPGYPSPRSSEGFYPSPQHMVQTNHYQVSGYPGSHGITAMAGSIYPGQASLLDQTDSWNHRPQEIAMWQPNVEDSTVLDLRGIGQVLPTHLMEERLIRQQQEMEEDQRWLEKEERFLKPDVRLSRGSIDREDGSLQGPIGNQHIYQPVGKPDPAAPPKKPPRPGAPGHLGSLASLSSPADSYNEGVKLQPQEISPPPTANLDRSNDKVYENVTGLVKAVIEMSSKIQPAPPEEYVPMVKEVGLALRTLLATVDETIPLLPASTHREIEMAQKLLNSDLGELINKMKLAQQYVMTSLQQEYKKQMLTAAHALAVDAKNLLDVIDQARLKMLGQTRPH

[12] = tested on: Fibrinogen (Alexa647-labelled); assay: Alexa647-fibrinogen binding to printed small molecules – biochemical, small-molecule microarray, 635/667 nm fluorescence, artefact control for SMM control-protein annotation, profiling panel (AID 1131); conditions: fibrinogen-A647 binding fluorescence, higher = more signal;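 also: z-score merges 667 nm fluorescence with per-spot signal-to-noise over triplicate slides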
[13] = biological target: Follistatin (Homo sapiens) (UniProt P19883); assay: FST protein binding to printed compounds – biochemical, small-molecule microarray, 635/667 nm fluorescence, primary screen (AID 1132); conditions: 635 nm fluorescence, higher = more signal
Chain of Follistatin (Homo sapiens) (P19883 whole entry, looked up): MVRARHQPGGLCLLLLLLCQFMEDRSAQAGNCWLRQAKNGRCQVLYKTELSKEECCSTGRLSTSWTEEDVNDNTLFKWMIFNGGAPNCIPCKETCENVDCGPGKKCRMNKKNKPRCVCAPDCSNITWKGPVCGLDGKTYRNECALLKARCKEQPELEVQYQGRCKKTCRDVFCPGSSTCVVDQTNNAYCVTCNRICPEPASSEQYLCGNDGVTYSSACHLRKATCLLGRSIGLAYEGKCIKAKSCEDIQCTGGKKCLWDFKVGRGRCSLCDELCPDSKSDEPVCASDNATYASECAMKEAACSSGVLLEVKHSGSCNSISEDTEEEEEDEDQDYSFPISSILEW

[14] = biological target: Fibroblast growth factor 2 (Homo sapiens) (UniProt P09038); assay: basic fibroblast growth factor binding to printed compounds – biochemical, small-molecule microarray, 635/667 nm fluorescence, primary screen (AID 1133); conditions: FGF2, fluorescence 635/667, higher = more signal
Chain of Fibroblast growth factor 2 (Homo sapiens) (P09038 whole entry, looked up): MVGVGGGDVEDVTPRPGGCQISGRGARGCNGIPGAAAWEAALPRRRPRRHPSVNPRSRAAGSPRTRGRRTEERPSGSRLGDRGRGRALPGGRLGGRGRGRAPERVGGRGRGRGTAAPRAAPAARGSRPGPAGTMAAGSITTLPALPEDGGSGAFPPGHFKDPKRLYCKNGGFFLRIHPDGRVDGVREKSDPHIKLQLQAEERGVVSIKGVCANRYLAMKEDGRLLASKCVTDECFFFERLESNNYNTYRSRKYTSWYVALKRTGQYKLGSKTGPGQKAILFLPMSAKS

[15] = JC-1 mitochondrial potential readout, lung cancer cells – cell-based, A549, JC-1 fluorescence, basal, 24 h, 100 nL, profiling panel (AID 1138); conditions: higher = more signal;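 also: A549 lung adenocarcinoma cells under basal conditions with no added stimulus; test concentration not given here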
Lefty1 = Lefty1 protein binding to printed compounds – biochemical, small-molecule microarray, 635/667 nm fluorescence, primary screen (AID 1139); conditions: fluorescence 635/667, higher = more signal
[16] = tested on: wheat germ agglutinin (Triticum aestivum), Alexa647-labelled; assay: Alexa647-WGA lectin binding to printed small molecules – biochemical, small-molecule microarray, 635/667 nm fluorescence, artefact control for SMM control-protein annotation, profiling panel (AID 1140); conditions: WGA-A647 binding, 635 nm fluorescence, higher = more signal;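 also: score merges 667 nm feature emission with signal to noise over triplicate slides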
[17] = biological target: Luciferin 4-monooxygenase (Photinus pyralis) (UniProt P08659); assay: inhibition of purified Photinus pyralis luciferase – biochemical, luminescence, purified enzyme, 2006 set, primary screen (AID 1141); conditions: purified firefly luciferase, SteadyGlo luminescence, 30 min; higher = more signal, called active from +8 up or from −8 down;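 also: cell-free assay with purified firefly luciferase at 100 ng per well in PBS; test concentration not given here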
Chain of Luciferin 4-monooxygenase (Photinus pyralis) (P08659 whole entry, looked up): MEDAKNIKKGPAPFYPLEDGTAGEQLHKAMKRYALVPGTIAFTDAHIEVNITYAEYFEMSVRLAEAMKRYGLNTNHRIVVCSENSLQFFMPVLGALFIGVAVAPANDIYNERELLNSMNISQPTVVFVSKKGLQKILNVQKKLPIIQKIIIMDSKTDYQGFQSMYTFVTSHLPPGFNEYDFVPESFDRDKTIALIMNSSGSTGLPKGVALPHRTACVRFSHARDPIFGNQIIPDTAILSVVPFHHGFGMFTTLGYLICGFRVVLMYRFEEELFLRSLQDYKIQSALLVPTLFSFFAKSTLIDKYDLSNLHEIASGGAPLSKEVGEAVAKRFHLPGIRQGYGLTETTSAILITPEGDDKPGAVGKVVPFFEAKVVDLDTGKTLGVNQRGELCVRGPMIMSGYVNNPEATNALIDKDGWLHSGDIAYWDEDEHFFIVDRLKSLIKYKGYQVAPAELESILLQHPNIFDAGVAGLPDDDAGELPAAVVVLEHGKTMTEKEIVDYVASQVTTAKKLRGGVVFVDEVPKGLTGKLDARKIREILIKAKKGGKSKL

**Q.** What does the source list for `COCCOC(=O)N1C(=O)[C@@]2(c3cc(C#Cc4ccc(OC)cc4)ccc31)[C@H](c1ccc(OCCO)cc1)N1[C@H](c3ccccc3)[C@H](c3ccccc3)OC(=O)[C@H]1[C@@H]2C(=O)NC[C@H](O)c1ccccc1`?
**A.** composite z-score (Albumin (Bos taurus)): 0.314; composite Z-score [1]: 0.217 (inactive); composite z-score [2]: 0.154; composite z-score [3]: 0.0022; composite z-score [4]: 0.471; composite z-score [5]: 0.575; composite z-score [6]: 0.511; composite z-score (Sam68 (KHDRBS1)): 1.3; composite z-score [7]: 0.311; composite z-score [8]: 1.16; composite z-score [9]: 1.2; composite z-score [10]: 1.17; composite z-score [11]: 1.32; composite z-score [12]: 0.941; composite z-score [13]: 1.33; composite z-score [14]: 1.19; z-score [15]: -0.936; composite z-score (Lefty1): 0.979; composite z-score [16]: 1.05; z-score [17]: -0.563 (inactive)

**Q.** Which results are given for `[N-]=[N+]=Nc1ccccc1[C@@H]1OC(c2ccc(OCCCO)cc2)=N[C@]1(Cc1ccccc1)C(=O)NCCN1CCOCC1`?
**A.** composite z-score (Albumin (Bos taurus)): 0.981; composite Z-score [1]: 0.0561 (inactive); composite z-score [2]: 0.156; composite z-score [3]: -0.0482; composite z-score [4]: 0.607; composite z-score [5]: 2.86; composite z-score [6]: 0.946; composite z-score (Sam68 (KHDRBS1)): 0.96; composite z-score [7]: -0.377; composite z-score [8]: 0.355; composite z-score [9]: 0.598; composite z-score [10]: 1.28; composite z-score [11]: 0.15; composite z-score [12]: 0.993; composite z-score [13]: 0.675; composite z-score [14]: -0.155; z-score [15]: -0.225; composite z-score (Lefty1): 0.278; composite z-score [16]: 0.399; z-score [17]: -5.81 (inactive)

**Q.** What does the source list for `[N-]=[N+]=Nc1ccccc1C[C@]1(C(=O)N2CCOCC2)N=C(c2ccc(OCCCO)cc2)O[C@H]1c1ccccc1N=[N+]=[N-]`?
**A.** composite z-score (Albumin (Bos taurus)): 0.832; composite Z-score [1]: 0.317 (inactive); composite z-score [2]: 0.472; composite z-score [3]: -0.14; composite z-score [4]: 0.648; composite z-score [5]: 3.09; composite z-score [6]: 0.654; composite z-score (Sam68 (KHDRBS1)): 1.28; composite z-score [7]: 0.86; composite z-score [8]: 1.15; composite z-score [9]: 2.37; composite z-score [10]: 1.19; composite z-score [11]: 1.08; composite z-score [12]: 0.96; composite z-score [13]: 1.41; composite z-score [14]: 1.79; z-score [15]: 0.268; composite z-score (Lefty1): 1.41; composite z-score [16]: 0.97; z-score [17]: -4.36 (inactive)

**Q.** Which results are given for `CN(C)C(=O)[C@]1(Cc2ccccc2)N=C(c2ccc(OCCCO)cc2)O[C@@H]1c1ccccc1CN=[N+]=[N-]`?
**A.** composite z-score (Albumin (Bos taurus)): 0.981; composite Z-score [1]: 0.0333 (inactive); composite z-score [2]: 0.34; composite z-score [3]: 0.0488; composite z-score [4]: 0.582; composite z-score [5]: 2.63; composite z-score [6]: 0.407; composite z-score (Sam68 (KHDRBS1)): 1.31; composite z-score [7]: -0.321; composite z-score [8]: 0.922; composite z-score [9]: 0.997; composite z-score [10]: 1.21; composite z-score [11]: 0.438; composite z-score [12]: 1.02; composite z-score [13]: 1.04; composite z-score [14]: 0.287; z-score [15]: 0.829; composite z-score (Lefty1): 0.463; composite z-score [16]: 0.569; z-score [17]: 0.361 (inactive)

**Q.** With `C=CCC(OC(C)=O)[C@@H]1[C@@H](N(Cc2ccc(-c3cccc(C(F)(F)F)c3)o2)C(=O)Cc2ccc(F)cc2)c2cc(OCCCO)ccc2N1C(=O)Cc1ccc2ccccc2c1` (stereo not given in full) as the molecule, how does the composite z-score (Albumin (Bos taurus)) read?
**A.** -0.0508

**Q.** What about the composite Z-score [1] of the same molecule?
**A.** -0.186 (inactive)

**Q.** What about the composite z-score [2] of the same molecule?
**A.** -0.182

**Q.** What about the composite z-score [3] of the same molecule?
**A.** -0.104

**Q.** What about the composite z-score [4] of the same molecule?
**A.** -0.25

**Q.** What about the composite z-score [5] of the same molecule?
**A.** 0.121

**Q.** And the composite z-score [6]?
**A.** -0.169

**Q.** And the composite z-score (Sam68 (KHDRBS1))?
**A.** -2.04

**Q.** And the composite z-score [7]?
**A.** 0.0229

**Q.** What about the composite z-score [8] of the same molecule?
**A.** -0.492

**Q.** And the composite z-score [9]?
**A.** 0.114

**Q.** And the composite z-score [10]?
**A.** -1.33

**Q.** And the composite z-score [11]?
**A.** -0.216

**Q.** What about the composite z-score [12] of the same molecule?
**A.** -0.193

**Q.** What about the composite z-score [13] of the same molecule?
**A.** 0.112

**Q.** What about the composite z-score [14] of the same molecule?
**A.** -0.599

**Q.** And the z-score [15]?
**A.** 0.696

**Q.** And the composite z-score (Lefty1)?
**A.** -0.482

**Q.** What about the composite z-score [16] of the same molecule?
**A.** 0.0382

**Q.** And the z-score [17]?
**A.** -0.442 (inactive)

**Q.** For `COCCCNC(=O)[C@@]1(CCS(=O)(=O)c2ccccc2)COC(c2ccc(OCCCO)cc2)=N1`, which composite z-score (Albumin (Bos taurus)) is on record?
**A.** 0.595

**Q.** What about the composite Z-score [1] of the same molecule?
**A.** 0.197 (inactive)

**Q.** And the composite z-score [2]?
**A.** 0.567

**Q.** What about the composite z-score [3] of the same molecule?
**A.** 0.0551

**Q.** What about the composite z-score [4] of the same molecule?
**A.** 0.919

**Q.** What about the composite z-score [5] of the same molecule?
**A.** 3.36

**Q.** And the composite z-score [6]?
**A.** 0.706

**Q.** And the composite z-score (Sam68 (KHDRBS1))?
**A.** 1.14

**Q.** And the composite z-score [7]?
**A.** -0.804

**Q.** And the composite z-score [8]?
**A.** 0.945

**Q.** What about the composite z-score [9] of the same molecule?
**A.** 3.75

**Q.** What about the composite z-score [10] of the same molecule?
**A.** 0.92

**Q.** What about the composite z-score [11] of the same molecule?
**A.** 0.394

**Q.** And the composite z-score [12]?
**A.** 1.02

**Q.** What about the composite z-score [13] of the same molecule?
**A.** 1.31

**Q.** What about the composite z-score [14] of the same molecule?
**A.** 0.194

**Q.** What about the z-score [15] of the same molecule?
**A.** 0.206

**Q.** What about the composite z-score (Lefty1) of the same molecule?
**A.** -0.0951

**Q.** And the composite z-score [16]?
**A.** 1.59

**Q.** And the z-score [17]?
**A.** -0.0482 (inactive)
